The values that follow come from PubChem BioAssay.

Assay [1] concerns Wnt5a (protein binding on small-molecule microarray). The experiment in a line: Wnt5a binders on small-molecule microarray, primary screen, biophysical, 635/667 nm fluorescence (AID 1142).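 Note: fluorescence read at 667 nm with signal to noise per printed feature.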 Particulars: 635 nm fluorescence, higher = more signal.
Assay [2] in a line: cell viability in Huh7 cells, primary screen, cytotoxicity control for HCV replication inhibitor project, CellTiter-Glo luminescence, basal, 48 h (AID 1143).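 Note: Huh7 hepatoma cells carrying a hepatitis C replication reporter with no stimulus; test concentration not given here.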 Particulars: Huh7 HCV replicon, higher = more signal, called active from +8 up or from −8 down.
Assay [3] can be described thus: P. aeruginosa biofilm formation inhibitors, primary screen, PAO1 strain, BacTiter-Glo luminescence, LB-PBS (AID 1144). Particulars: 12 h, higher = more signal.
A short description of assay [4]: CREB reporter modulators without forskolin, primary screen, cell-based, PC12, CRE-LacZ reporter, unstimulated (AID 1145). Particulars: no forskolin, luminescence, 4.5 h, higher = more signal, called active from +8 up or from −8 down.
A short description of assay [5]: CREB reporter modulators under forskolin, primary screen, cell-based, PC12, CRE-LacZ reporter, forskolin-stimulated (AID 1146).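 Note: PC12 cells with 6xCRE LacZ reporter stimulated by forskolin 10 µM; beta-galactosidase reporter signal reflecting CREB driven transcription.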 Particulars: luminescence, 4.5 h, higher = more signal, called active from +8 up or from −8 down.
Assay [6] concerns the target Streptavidin (Streptomyces avidinii) (UniProt P22629). The assay is described as follows: streptavidin binders on small-molecule microarray, primary screen, artefact control for SMM compound annotation, biophysical, 635/667 nm fluorescence (AID 1147).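 Note: signal reflects streptavidin binding to arrayed compounds as a control protein.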 Particulars: streptavidin binding, higher = more signal.
The nature of assay [7]: small-molecule binders of probe aInhba, primary screen, biochemical, small-molecule microarray, 635/667 nm fluorescence (AID 1148).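 Note: score merges 667nm spot fluorescence with signal-to-noise for antibody binding to printed compounds.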 Particulars: higher = more signal.
Assay [8] deals with Torsin-1A (Homo sapiens) (UniProt O14656). The experiment in a line: torsin A binders from cell lysate, primary screen, small-molecule microarray, wild-type, 635/667 nm (AID 1149). Particulars: COS7 hTOR1A-WT lysate, 635 nm fluorescence, higher = more signal.
Assay [9] has the same target. The experiment in a line: small-molecule binders of mutant TOR1A in lysate, primary screen, cell lysate, small-molecule microarray, COS7 lysate, 635/667 nm fluorescence (AID 1150).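 Note: score pools 667 nm emission and signal to noise measuring lysate protein binding.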 Particulars: COS7 hTOR1A mutant lysate, 635 nm fluorescence, higher = more signal.
The subject of assay [10] is Sonic hedgehog protein (Shh). The experiment in a line: small-molecule binders of Shh protein, primary screen, biochemical, small-molecule microarray, 635/667 nm fluorescence (AID 1151).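 Note: Shh protein binding to compounds spotted on small-molecule microarray slides; score combines spot fluorescence intensity with signal-to-noise across triplicate slides.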 Particulars: small-molecule microarray binding, 635 nm fluorescence; higher = more signal.
A short description of assay [11]: E. coli DRC41 culture turbidity changes, primary screen, E. coli filamentation inducer project, strain DRC41, OD650, 48 h (AID 1152).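 Note: E. coli MC1000 strain DRC41 lacking acrAB efflux pump and sulA.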 Particulars: E. coli DRC41 (acrAB sulA), higher = more signal, called active from +8 up or from −8 down.
Assay [12] in a line: small-molecule binders of probe aLefty1, primary screen, biochemical, small-molecule microarray, 635/667 nm fluorescence (AID 1153).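 Note: score merges spot fluorescence with signal-to-noise ratio from the scanned slide images.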 Particulars: higher = more signal.
Assay [13] in a line: PSAC antagonists in infected red cells, primary screen, cell-based, P. falciparum Indochina, OD700, 1 h (AID 1154). Particulars: P. falciparum Indochina infected RBC osmotic lysis, higher = more signal, called active from +8 up or from −8 down.
Assay [14] can be described thus: PSAC antagonists in infected red cells, primary screen, cell-based, P. falciparum Indochina, OD700, 2 h (AID 1155).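 Note: lysis reports solute entry through the parasite surface anion channel PSAC; channel blockers reduce lysis of infected cells.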 Particulars: P. falciparum Indochina infected erythrocytes, osmotic lysis OD700; higher = more signal, called active from +8 up or from −8 down.
Assay [15] is described as follows: osmotic lysis modulators in infected erythrocytes, primary screen, PSAC antagonist project, cell-based, P. falciparum Indochina, OD700, 3 h (AID 1156). Particulars: higher = more signal, called active from +8 up or from −8 down.
Assay [16] is described as follows: PSAC antagonists in infected red cells, primary screen, cell-based, P. falciparum Indochina, OD700, 18 h (AID 1157). Particulars: P. falciparum Indochina infected erythrocytes, osmotic lysis OD700, 18 h; higher = more signal, called active from +8 up or from −8 down.
The nature of assay [17]: modulators of S6 phosphorylation in cells, primary screen, cell-based, A549, cytoblot, luminescence, serum-stimulated (AID 1158).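 Note: serum-stimulated A549 lung adenocarcinoma cells; signal is phosphorylated S6 detected by cytoblot immunostaining with HRP secondary.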 Particulars: A549 phospho-S6 cytoblot, 5 h, higher = more signal.
In assay [18] the target is NADPH oxidase 2 (Homo sapiens) (UniProt P04839). The assay is described as follows: NOX2-dependent H2O2 signal modulators, primary screen, NOX inhibitor project, cell-based, HEK293-NOX2, PMA-stimulated, Amplex Red fluorescence (AID 1159). Note: test concentration not given here. Particulars: 45 min, higher = more signal, called active from +8 up or from −8 down.
In assay [19] the target is NADPH oxidase 4 (Homo sapiens) (UniProt Q9NPH5). The assay is described as follows: NOX4-dependent H2O2 signal modulators, primary screen, NOX inhibitor project, cell-based, HEK293-NOX4, tetracycline-induced, Amplex Red fluorescence (AID 1160). Particulars: 45 min, higher = more signal, called active from +8 up or from −8 down.
Assay [20] addresses NADPH oxidase 5 (Homo sapiens) (UniProt Q96PH1). The assay is described as follows: NOX5-dependent H2O2 signal modulators, primary screen, NOX inhibitor project, cell-based, HEK293-NOX5, Amplex Red fluorescence (AID 1161). Particulars: HEK293-NOX5, ionomycin, 45 min, higher = more signal.

Structures are written as SMILES. Active and inactive are the calls of the source. Unless noted, the rule behind the calls is not given here.

Chain of Torsin-1A (Homo sapiens) (O14656 whole entry, looked up): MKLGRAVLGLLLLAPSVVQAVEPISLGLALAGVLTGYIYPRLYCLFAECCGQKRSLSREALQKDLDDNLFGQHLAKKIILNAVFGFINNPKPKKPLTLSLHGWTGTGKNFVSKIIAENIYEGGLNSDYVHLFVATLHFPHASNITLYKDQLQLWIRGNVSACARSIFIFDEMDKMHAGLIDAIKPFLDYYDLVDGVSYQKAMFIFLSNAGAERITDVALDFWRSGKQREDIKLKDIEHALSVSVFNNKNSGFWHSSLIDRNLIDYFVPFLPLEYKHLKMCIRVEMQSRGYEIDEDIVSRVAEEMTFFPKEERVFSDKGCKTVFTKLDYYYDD
Chain of NADPH oxidase 2 (Homo sapiens) (P04839 whole entry, looked up): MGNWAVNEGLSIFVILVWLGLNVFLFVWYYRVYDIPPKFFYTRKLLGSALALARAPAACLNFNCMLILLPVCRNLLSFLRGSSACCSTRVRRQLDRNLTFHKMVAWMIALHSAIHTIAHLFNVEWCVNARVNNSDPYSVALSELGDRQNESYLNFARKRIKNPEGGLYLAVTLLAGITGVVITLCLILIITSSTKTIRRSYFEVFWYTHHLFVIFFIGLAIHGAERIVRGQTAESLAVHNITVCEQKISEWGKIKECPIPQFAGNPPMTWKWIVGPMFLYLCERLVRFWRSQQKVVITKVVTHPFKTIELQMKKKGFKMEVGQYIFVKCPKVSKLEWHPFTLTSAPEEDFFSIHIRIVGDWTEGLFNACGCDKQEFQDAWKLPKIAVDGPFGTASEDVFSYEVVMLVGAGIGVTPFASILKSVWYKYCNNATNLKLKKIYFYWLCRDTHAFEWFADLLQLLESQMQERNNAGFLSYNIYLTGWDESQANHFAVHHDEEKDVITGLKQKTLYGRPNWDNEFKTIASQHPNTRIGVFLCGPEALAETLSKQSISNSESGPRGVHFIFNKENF
Chain of Streptavidin (Streptomyces avidinii) (P22629 whole entry, looked up): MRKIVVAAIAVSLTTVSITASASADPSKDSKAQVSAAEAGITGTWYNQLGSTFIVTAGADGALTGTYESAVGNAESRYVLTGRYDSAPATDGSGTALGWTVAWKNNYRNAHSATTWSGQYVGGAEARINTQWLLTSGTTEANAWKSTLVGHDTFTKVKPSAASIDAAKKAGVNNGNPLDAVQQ
Chain of NADPH oxidase 5 (Homo sapiens) (Q96PH1 whole entry, looked up): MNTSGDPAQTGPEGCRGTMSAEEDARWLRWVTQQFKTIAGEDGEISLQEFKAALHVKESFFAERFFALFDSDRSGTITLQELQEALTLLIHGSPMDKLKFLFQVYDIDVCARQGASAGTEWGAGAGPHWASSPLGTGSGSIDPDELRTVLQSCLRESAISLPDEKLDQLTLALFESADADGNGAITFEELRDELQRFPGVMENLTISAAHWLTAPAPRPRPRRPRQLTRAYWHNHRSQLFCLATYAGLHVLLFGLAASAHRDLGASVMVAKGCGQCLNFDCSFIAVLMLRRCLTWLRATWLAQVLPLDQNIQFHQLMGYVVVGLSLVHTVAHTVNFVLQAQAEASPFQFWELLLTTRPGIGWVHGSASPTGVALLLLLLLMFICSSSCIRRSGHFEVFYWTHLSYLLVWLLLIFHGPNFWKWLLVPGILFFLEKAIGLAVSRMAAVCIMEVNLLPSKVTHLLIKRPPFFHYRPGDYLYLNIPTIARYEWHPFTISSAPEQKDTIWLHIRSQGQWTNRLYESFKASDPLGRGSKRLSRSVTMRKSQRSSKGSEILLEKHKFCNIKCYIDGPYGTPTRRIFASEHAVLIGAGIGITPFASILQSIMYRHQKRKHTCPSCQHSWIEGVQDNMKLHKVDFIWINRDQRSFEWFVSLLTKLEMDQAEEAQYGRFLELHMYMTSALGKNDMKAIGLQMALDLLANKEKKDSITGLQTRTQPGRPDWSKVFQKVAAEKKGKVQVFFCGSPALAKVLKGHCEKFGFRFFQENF
Chain of NADPH oxidase 4 (Homo sapiens) (Q9NPH5 whole entry, looked up): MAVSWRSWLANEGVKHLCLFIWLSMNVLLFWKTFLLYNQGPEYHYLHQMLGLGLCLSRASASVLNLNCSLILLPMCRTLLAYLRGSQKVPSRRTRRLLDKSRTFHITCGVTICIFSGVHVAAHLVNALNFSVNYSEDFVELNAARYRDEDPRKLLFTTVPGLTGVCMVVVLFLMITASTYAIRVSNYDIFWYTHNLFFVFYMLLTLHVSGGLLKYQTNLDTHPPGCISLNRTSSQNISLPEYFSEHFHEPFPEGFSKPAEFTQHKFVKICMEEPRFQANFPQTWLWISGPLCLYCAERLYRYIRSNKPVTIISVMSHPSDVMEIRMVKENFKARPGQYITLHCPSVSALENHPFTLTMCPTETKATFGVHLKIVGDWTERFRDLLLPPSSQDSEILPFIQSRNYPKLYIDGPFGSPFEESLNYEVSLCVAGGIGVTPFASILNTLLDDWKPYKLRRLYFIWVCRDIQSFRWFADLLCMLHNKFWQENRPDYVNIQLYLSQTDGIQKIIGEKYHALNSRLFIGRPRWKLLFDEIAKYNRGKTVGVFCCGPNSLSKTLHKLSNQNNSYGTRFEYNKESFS

Consider `COc1cc2c(cc1OC)CN(C(=O)[C@@H]1[C@H]3C(=O)O[C@H](c4ccccc4)[C@H](c4ccccc4)N3[C@H](c3ccc(OCCO)cc3)[C@@]13C(=O)Nc1ccccc13)CC2`, for which the composite z-score was found to be 0.758 in assay [1]; 0.607 in assay [6]; 0.188 in [7]; 1.06 with Torsin-1A (Homo sapiens) [8]; 0.858 in the assay with Torsin-1A (Homo sapiens) [9]; 1.93 in assay [10]. The molecule further displayed a composite z-score in [12] of 0.534. Also, the z-score in [2] is -1.06 (inactive); in [3], -1.46 (inactive); in [4], 0.829 (inactive); in assay [5] it was -0.437 (inactive); in [11], 0.547 (inactive); in assay [13], 5.29 (inactive). In addition, the z-score in assay [14] was 2.11 (inactive); in [15] it was 1.06 (inactive); in assay [16] it was 0.956 (inactive); in assay [17], -0.0621; in assay [18] it was 0.799 (inactive); in [19], 0.837 (inactive). Also, the z-score in assay [20] turned out to be 1.03.

In the case of `C[N+](C)(C)CCCC[C@@H]1NC(=O)[C@H]2C[C@@H](C(=O)NCCCCCCN)[C@@H](c3ccc(O)cc3)N2C1=O`, the composite z-score in assay [1] was 0.408; in [6], 0.859; in assay [7] it was 0.108; with Torsin-1A (Homo sapiens) [8] it was 0.774; in the assay with Torsin-1A (Homo sapiens) [9] it was 0.545; in assay [10] it was -0.117. The same molecule registered a composite z-score in assay [12] of 0.284. The z-score in assay [2] is -0.548 (inactive); in assay [3] it was 1.09 (inactive); in [4] it was -0.528 (inactive); in assay [5], -1.1 (inactive); in assay [11], 0.429 (inactive); in assay [13], 0.625 (inactive). The z-score in assay [14] was 0.328 (inactive); in assay [15], -2.08 (inactive); in assay [16], 0.326 (inactive); in assay [17] it was 0.191; in [18], 0.00341 (inactive); in assay [19], -1.73 (inactive). This molecule showed a z-score in [20] of 0.273.

`O=C1NC(=O)C2C1C=CC(C(O)c1c(F)cccc1Cl)N2Nc1ccc(Cl)cc1Cl` (stereo not given): the composite z-score in assay [1] is 0.275; in assay [6], 1.23; in [7], 0.414; with Torsin-1A (Homo sapiens) [8] it was 0.465; with Torsin-1A (Homo sapiens) [9], 1.27; in assay [10], -0.854. Moreover, the composite z-score in [12] came out at 0.501. For the same molecule, the z-score was -1.37 (inactive) in [2]; -0.159 (inactive) in assay [3]; 0.632 (inactive) in assay [4]; -0.524 (inactive) in [5]; -3.86 (inactive) in assay [11]; 3.9 (inactive) in [13]. Besides, the z-score in [14] is 0.914 (inactive); in assay [15] it was -0.87 (inactive); in assay [16] it was 1.17 (inactive); in [17], -1.27; in [18] it was 0.295 (inactive); in [19] it was -5.4 (inactive). Further, the z-score in [20] was -2.57.

On to `COc1ccc([Si](C)(C)[C@@H]2[C@@H](CC(=O)N3Cc4ccccc4C[C@H]3CO)O[C@]3(C(=O)N(C)c4ccccc43)[C@H]2C)cc1`, for which the composite z-score was 0.269 in [1]; 1.64 in assay [6]; 0.189 in [7]; 0.783 with Torsin-1A (Homo sapiens) [8]; 0.741 with Torsin-1A (Homo sapiens) [9]; 2.03 in [10]. This molecule showed a composite z-score in [12] of 0.503. Moreover, the z-score in assay [2] was -7.08 (inactive); in assay [3], -1.58 (inactive); in [4], 10.2 (active); in assay [5] it was -1.92 (inactive); in assay [11], -0.883 (inactive); in assay [13] it was 11.8 (active). Moreover, the z-score in assay [14] is 2.87 (inactive); in [15], 0.368 (inactive); in assay [16], 1.21 (inactive); in assay [17], 0.884; in [18], -0.11 (inactive); in [19] it was 0.00429 (inactive). In assay [20], the z-score is -1.7.

In the case of `COc1cc2c(cc1OC)CN(C(=O)[C@@H]1[C@H]3C(=O)O[C@H](c4ccccc4)[C@H](c4ccccc4)N3[C@H](c3ccc(OCCO)cc3)[C@@]13C(=O)Nc1ccc(C#CC4(O)CCCCCC4)cc13)CC2`, the composite z-score is 0.754 in [1]; 1.51 in assay [6]; -0.164 in assay [7]; 0.746 with Torsin-1A (Homo sapiens) [8]; 1.09 with Torsin-1A (Homo sapiens) [9]; 1.44 in assay [10]. The composite z-score in assay [12] stood at 0.246. For the same molecule, the z-score was -3.13 (inactive) in [2]; -1.35 (inactive) in [3]; -0.608 (inactive) in [4]; 0.419 (inactive) in assay [5]; 3.13 (inactive) in assay [11]; 4.33 (inactive) in [13]. For the same molecule, the z-score was 1.05 (inactive) in assay [14]; 0.785 (inactive) in assay [15]; -1.27 (inactive) in assay [16]; 2.48 in [17]; 0.737 (inactive) in [18]; 0.802 (inactive) in [19]. For the same molecule, the z-score in assay [20] was determined as 1.82.
